# Screens as filed in PubChem BioAssay.
# Pf growth 48h: Primary qHTS for delayed death inhibitors of the malarial parasite plastid, 48 hour incubation | P. falciparum luciferase growth in erythrocytes, 48 h | Potency, µM (highest dose often 28.7 µM), without a hit: at the top dose activity change, negative = inhibition, most hits filed as inhibitors | 310,000 compounds, 5.9% hits; further: potency means the concentration at half of the fitted maximal effect; on the % scale 0 is the no-effect control and ±100 the full control effect
#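 Luciferase-expressing P. falciparum in infected erythrocytes (2% hematocrit, 0.1% parasitemia final) in RPMI 1640/0.5% Albumax were exposed to compound for 48 hours at 37 C, 5% CO2; growth read as luminescence.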
# Shiga inhibitor: A qHTS for Small Molecule Inhibitors of Shiga Toxin; Vero cells, Shiga toxin protein synthesis inhibition reporter; inhibition, % at 38.7 µM; 290,000 compounds, 9.2% hits; AID 2315, 2010; in the data active means inhibition mostly above about 28%, no sharp cut-off; inactive means mostly below about 43%; further: 0% is about no effect
# CHX counter: Cycloheximide Counterscreen for Small Molecule Inhibitors of Shiga Toxin; cell reporter, cycloheximide protein synthesis inhibition counterscreen; max response, %; 300,000 compounds, 12% hits; AID 2314, 2010; in the data active means max response mostly above about 13%, no sharp cut-off; inactive means mostly below about 14%; further: read at 38.3 µM for the half of the compounds with a filed dose; 0% is about no effect
# HCMV inh: qHTS Assay for inhibitors of the human cytomegalovirus (HCMV) | 410,000 compounds, 4.5% hits | HFF cells, HCMV-luciferase reporter, 72 h; stronger effect = lower value | activity change, negative = inhibition, % at 57.5 µM; in the data active means activity change below about -60%; inconclusive means no clear call, values can overlap the other calls; inactive means above about -39%; further: on the % scale 0 is the no-effect control and ±100 the full control effect
#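 Human foreskin fibroblasts infected with luciferase-reporter HCMV at MOI 1 PFU/cell, compounds at two doses. Luciferase measured 72 h post infection; normalized to buffer-only basal and Salinomycin (10uM) controls.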
# Pf growth 96h: Primary qHTS for delayed death inhibitors of the malarial parasite plastid, 96 hour incubation; P. falciparum luciferase reporter growth, 96 h; Potency, µM (highest dose often 28.7 µM), inactives show top-dose activity change, negative = inhibition, hits mostly inhibitors; 320,000 compounds, 6.9% hits; AID 504834, 2011; further: potency means the concentration at half of the fitted maximal effect; on the % scale 0 is the no-effect control and ±100 the full control effect
#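 Two-generation exposure (96 h) targets delayed-death phenotype. Reporter parasites carrying integrated firefly luciferase, in red cells at 2% hematocrit and 0.05% parasitemia final, kept at 37 C, 5% CO2; luminescence loss indicates inhibition.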
# HCV inhibitor: qHTS Assay for Inhibitors of Hepatitis C Virus (HCV); Huh7.5.1 HCVcc-Cre infection, luciferase reporter, 44 h; Potency, µM (doses to about 41.8 µM), without a hit: at the highest dose activity change, negative = inhibition, hits mostly inhibitors; 340,000 compounds, 3.4% hits; further: potency means the concentration at half of the fitted maximal effect; on the % scale 0 is the no-effect control and ±100 the full control effect
#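 Infectious HCVcc-Cre (~0.5 moi) was added to cells just after compound, with cells seeded 4 h earlier at 1,000 per well. Luciferase activity after 44 h culture reported infection; substrate was incubated 15 min at room temperature before reading.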
# The depositor's hits bear a star; ? = inconclusive; nt = no result shown; [ ] = remark or other dose. The list is not random: actives were taken first. Their share in the collection is about 21%. Unless noted, the call rests on the fitted dose curve; in most records, active means well fitted inhibition curve with a large enough effect; inconclusive means small, poorly fitted or top-dose-only effect, or another doubt; inactive means no such curve, though single readings can be large or run the other way.
SMILES,Pf growth 48h,Shiga inhibitor,CHX counter,HCMV inh,Pf growth 96h,HCV inhibitor
CS(=O)(=O)c1ccc([C@@H](O)[C@@H](COC(=O)CN)NC(=O)C(Cl)Cl)cc1,?,nt,nt,nt,1.9µM*,nt
CN(C)CC(=O)c1ccc(-c2ccccc2)cc1,18%,99,24*,-4,10%,8%
Cc1cccc(/C=N/NC(=O)Cn2nnnc2N)n1,20%,-8,10,19,21%,9%
COc1cc([C@@H]2CC=C(C(=O)O)[C@H](c3ccc(F)cc3)N2S(=O)(=O)c2ccc(C)cc2)cc(OC)c1OC,3.3µM*,nt,nt,8,1.9µM*,31%
C[C@@H]1Cn2cnc(C(=O)N(C)Cc3ccccc3)c2C(=O)N1,nt,nt,nt,0,nt,nt
COc1ccc(NC(=O)C2CC(c3ccc(OC)c(OC)c3)=NO2)cc1OC (stereo unspecified),-4%,-15,1,1,13µM*,?
Cc1ccc(SC2CCN(C(=O)C3CCC(=O)N(C4CC4)C3)CC2)cc1 (stereo unspecified),-3%,49*,27,22,?,?
CCOC(=O)c1ccc(NS(=O)(=O)c2cn(C)c(C)n2)cc1,nt,nt,nt,-12,nt,nt
FC(F)C(F)(F)c1cc(-c2ccc(Cl)cc2)n[nH]1,0%,46*,31*,33,67%,?
COc1cc2c(cc1NC(=O)COC(=O)CNC(=O)c1ccccc1)oc1ccccc12,44%,49*,32*,?,111%,10µM*
Cc1cccc(C(=O)NCC(=O)N2CCOCC2)c1,-10%,8,23*,12,14%,10%
COc1cc(OC)c2ccc(=O)oc2c1C(CCN1CCCC1)c1ccc(N(C)C)cc1 (stereo unspecified),?,-1,-5,-18,?,-24%
Nc1c(S(=O)(=O)c2ccccc2)c2nc3ccccc3nc2n1CCN1CCOCC1,?,-17,-3,nt,?,19%
COc1ccc(-c2cc(=O)oc3c(C)c(OCC(=O)N(C)C)ccc23)cc1,68%,19,-2,-19,?,-17%
CC(C)(C)C(=O)Oc1cccc(Nc2ncnc3ccccc23)c1,0%,10,9.6*,-19,?,1%
Cn1cc(S(=O)(=O)N2CCc3ccccc32)cc1C(=O)Nc1ccc(C(F)(F)F)cc1,nt,nt,nt,-10,nt,nt
COc1ccc(NC(=O)c2ccc([N+](=O)[O-])o2)cc1,?,21,9,-101*,0%,?
Cc1c(C(=O)NCCSCc2cccc(C(F)(F)F)c2)cnn1-c1ccc(F)cc1,?,2,7,-37,?,?
O=C(NCc1ccco1)c1ccc(COc2cc(Cl)ccc2Cl)cc1,5.2µM*,69*,24*,7,?,?
COc1ccc(OC)c(CC(=O)NC(c2ccccc2)c2ccccc2)c1,?,3,0,-31,6.6µM*,?
CC(C)CN1CCC(Oc2cccc(C(=O)NCCc3ccccc3)c2)CC1,51%,60*,27*,53,0%,3%
Cc1onc(-c2c(F)cccc2Cl)c1C(=O)N1CCc2ccccc2C1,5.9µM*,22,-3,-10,?,-1%
Fc1ccc(-c2cc(C(F)(F)C(F)F)[nH]n2)cc1,37%,65*,27*,53,-6%,?
CCOC1OC(=O)C(Cl)=C1Nc1ccc(C)cc1 (stereo unspecified),22%,2,4,-20,5%,0%
CC1(C)CC(=O)C=C(Nc2cccc(Cl)c2Cl)C1,nt,nt,nt,-4,nt,4%
SMILES,Pf growth 48h,Shiga inhibitor,CHX counter,HCMV inh,Pf growth 96h,HCV inhibitor
CCOC(=O)c1[nH]c(=O)c2ccccc2c1O,33%,10,5,62,-1%,0%
Nc1nc2sc3c(c2c(=O)s1)CCCC3,65%,63,35*,-3,0%,-5%
O=C(c1cccs1)c1ccccc1Cc1cccs1,nt,nt,nt,-12,nt,-8%
COc1ccc(C)cc1NCC(=O)Nc1ccc(C(C)(C)C)cc1,?,-7,-2,-9,9.3µM*,-23%
COc1cccc(-n2c(SCC(=O)Nc3c(C)cc(C)cc3C)nc3c([nH]c4ccccc43)c2=O)c1,nt,nt,nt,-80*,nt,nt
COc1c(Cl)cc(Cl)cc1/C=C(\C#N)c1nc2ccccc2[nH]1,nt,nt,nt,-19,nt,nt
Cc1cc2c(s1)c1cnn(Cc3ccccc3)c(=O)c1n2C,nt,-5,-4,nt,nt,nt
CCc1ccc([C@H]2[C@@H]3C(=O)C[C@@H]4C(=O)N(C5CCCCC5)C(=O)[C@@H]4[C@@H]3CN2S(=O)(=O)c2ccc(C)cc2)cc1,nt,nt,nt,-14,nt,nt
c1cncc(CNCCc2ccc3c(c2)OCO3)c1,38%,-2,-1,14,16%,9%
COc1ccc(C(=O)Nc2ccccc2C(=O)N2CCCCCC2)cc1,-17%,24,-2,?,-6%,19%
COc1ccccc1/C=C1/C(=O)N(c2ccccc2)N=C1C,-6%,-2,-3,4,?,8%
N#Cc1ccncc1S(=O)c1ccc(Cl)cc1 (stereo unspecified),42%,-1,8,-28,41%,-1%
COC(=O)[C@]12C[C@H](CC(=O)NCC3CCCCC3)C(=O)N(Cc3ccccc3)C1=C[C@H](C(C)(C)C)O[C@@H]2C,nt,nt,nt,-33,nt,nt
Cn1c(N=NC(=O)c2ccccc2)c(O)c2ccccc21,167%,33*,43*,96,222%,4%
O=S(=O)(Nc1cccc(C(F)(F)F)c1)c1cnc[nH]1,12%,-6,-1,-3,10µM*,8%
COc1ccc(C2=NOC(Cn3nc(C(=O)NCC4CC4)cc3-c3ccccc3)C2)cc1 (stereo unspecified),?,nt,nt,12,9.3µM*,?
CCn1cc2nc(SCC(=O)Nc3cccc(Cl)c3C)n(Cc3ccc(Cl)cc3)c(=O)c2n1,nt,nt,nt,-21,nt,nt
Nc1nc2ncccc2cc1C(=O)NC1CCCCC1,nt,nt,nt,-15,nt,nt
O=C(NCc1ccccc1)C1=C[C@@H](c2coc3ccccc3c2=O)C[C@@H](OCc2ccc(CO)cc2)O1,?,-15,-1,0,4.1µM*,-12%
CCOC(=O)c1ccc(NC(=O)c2nc[nH]c2C(=O)NC[C@H](C)O)cc1,nt,nt,nt,-16,nt,nt
Cc1ccc(NC(=O)CNc2cccc(S(=O)(=O)N3CCOCC3)c2)cc1F,10µM*,nt,nt,-35,6.6µM*,?
O=C(Nc1ccc(N2CCOCC2)c(Cl)c1)c1c(F)c(F)c(F)c(F)c1F,-13%,-4,-2,-27,10%,8.9µM*
